Assay results from PubChem BioAssay AID588689 (Southern Research Specialized Biocontainment Screening …, 2011).
The whole screen tested about 340,000 compounds, of which about 1,000 (0.29%) were called active. No stated cut-off is given here; in the data, inconclusive means inhibition above about 29% without an active follow-up result; inactive means below that. Not all results are given here. Potency and affinity values are given separately.

Target: Genome polyprotein (Dengue virus type 2 (strain 16681-PDK53)) (UniProt P29991)
Assay: Dengue-2 NS5 methyltransferase inhibitors, primary screen, biochemical, confirmation dose response (AID 588689)
Conditions: Dengue-2 NS5 methyltransferase capping enzyme assay, at 25 µM, stronger effect = higher value
[1] = measured here: pilot screen replicate inhibition

SMILES	inhibition	inhibition [1]
COc1ccc(/C=C(\C#N)C(=O)OCC(=O)N2CC(C)OC(C)C2)cc1 (centres undefined)	-2.3% (inactive)	
O=C(CCCOc1ccc(Cl)cc1Cl)N/N=C/c1ccccc1	-4.44% (inactive)	
CCCCCCCC(=O)N1c2ccccc2NC(=O)C1CC(=O)Nc1ccc(C(=O)O)cc1 (centres undefined)	8.1% (inactive)	
Cc1ccccc1NS(=O)(=O)c1ccc(C(=O)N2CCCC(C(F)(F)F)C2)cc1 (centres undefined)	0.73% (inactive)	
COc1cc(OC)cc(C(=O)NC2CCSC2=O)c1 (centres undefined)	2.06% (inactive)	-3.04%
CCc1c(C)c2nncn2[nH]c1=O	-3.9% (inactive)	
CCOc1ccc(NC(=O)CN(C)C(=O)C2CC(=O)N(c3ccc4c(c3)OCCO4)C2)cc1OCC (centres undefined)	5.04% (inactive)	
CC(C)Cn1c(SCC(=O)N2CC(=O)Nc3ccccc32)nc2ccccc21	-0.64% (inactive)	
CC(=O)OCC1CCCC2=C(C)C(=O)CCC21COC(C)=O (centres undefined)	3.29% (inactive)	
Cc1ccccc1NC(=O)NC1(C(=O)N2CCOCC2)CCCCC1	-3.7% (inactive)	
COc1ccc(CCn2c(=O)c3cccnc3n(Cc3ccc([N+](=O)[O-])cc3)c2=O)cc1OC	-7.08% (inactive)	
CCS(=O)(=O)c1ccc(O)c(NC(=O)CCCC(=O)O)c1	12.2% (inactive)	
CCCCCC(=O)Nc1cc(S(=O)(=O)N2CCCCC2)ccc1N1CCCCC1	-6.48% (inactive)	
Cc1ccc(N2CC(C(=O)OCc3nc(N)nc(Nc4ccccc4C)n3)CC2=O)cc1 (centres undefined)	2.96% (inactive)	
CCCCC/C=C/C1=CC(=O)C[C@H](c2ccc(OC)cc2)C1	-0.8% (inactive)	
CC(C)C(NC(=O)C1CCC(C(C)(C)C)CC1)C(=O)NCCc1ccc(S(N)(=O)=O)cc1 (centres undefined)	9.25% (inactive)	
O=C(/C=C/c1cccc([N+](=O)[O-])c1)NCCN1C(=O)S/C(=C\c2ccc(F)cc2)C1=O	5.26% (inactive)	
O=C(O)c1cccc(CN2C(=O)S/C(=C/c3ccccc3[N+](=O)[O-])C2=O)c1	28.5% (inactive)	
CCCCNC(C(=O)Nc1ccc([N+](=O)[O-])cc1Br)c1ccccc1 (centres undefined)	1.47% (inactive)	
COc1ccc(C(=O)N2CCC(C(=O)Nc3ccc4c(c3)OCO4)CC2)cc1	-4.42% (inactive)	
O=C(NCc1ccc(F)cc1)C(=O)NCC1OCCN1S(=O)(=O)c1cc(F)ccc1F (centres undefined)	6.59% (inactive)	
Cc1ccc([N+](=O)[O-])cc1NC(=O)C(C)NS(=O)(=O)c1ccc(F)cc1 (centres undefined)	2.19% (inactive)	

SMILES	inhibition	inhibition [1]
COc1ccc(NC(=O)CCCc2nc3ccccc3c(=O)[nH]2)cc1Cl	6.22% (inactive)	
CCN(CC)CCCN1C=C2C(=O)C(C)(OC(=O)CCC(=O)OC)C(=O)C(Br)=C2C=C1c1ccc(OC)cc1 (centres undefined)	8.8% (inactive)	
COC(=O)CCC(=O)OC1(C)C(=O)C=C2C=C(C3CC3)N(Cc3ccc(OC)cc3)C=C2C1=O (centres undefined)	17.3% (inactive)	
COC(=O)CCC(=O)OC1(C)C(=O)C=C2C=C(C3CC3)N(CCCOC(C)C)C=C2C1=O (centres undefined)	7.22% (inactive)	
COC(=O)CCC(=O)OC1(C)C(=O)C=C2C=C(C3CC3)N(C3CCCCC3)C=C2C1=O (centres undefined)	12.7% (inactive)	
COC(=O)CCC(=O)OC1(C)C(=O)C2=CN(Cc3ccc(OC)cc3)C(c3ccc(OC)cc3)=CC2=C(Br)C1=O (centres undefined)	17.2% (inactive)	
COC(=O)CCC(=O)OC1(C)C(=O)C=C2C=C(C3CC3)N(CC3CC3)C=C2C1=O (centres undefined)	9.84% (inactive)	
COC(=O)CCC(=O)OC1(C)C(=O)C2=CN(CCc3c[nH]c4ccccc34)C(c3ccc(OC)cc3)=CC2=C(Br)C1=O (centres undefined)	-2.45% (inactive)	
COC(=O)CCC(=O)OC1(C)C(=O)C=C2C=C(C3CC3)N(C3CCCC3)C=C2C1=O (centres undefined)	12.8% (inactive)	
N#Cc1ccc(CN2CCN(C(=O)CCNS(=O)(=O)c3ccc(F)c(F)c3)CC2)cc1	-7.08% (inactive)	
O=C(CSc1ccc2c(c1)OCCO2)NCC1CCCO1 (centres undefined)	-10.5% (inactive)	
O=c1c(-c2ccccc2)c(O)c2c(n1-c1ccccc1)CCCC2	-3.21% (inactive)	
O=C(O)c1ccc(-c2ccco2)n1Cc1ccccc1	4.75% (inactive)	
O=C(CN1CCN(Cc2ccc(F)cc2)CC1)Nc1ccccc1F	1.36% (inactive)	
CCN(C(=O)CSc1nc2ccccc2c(=O)n1CCOC)C1CCS(=O)(=O)C1 (centres undefined)	1.48% (inactive)	
O=C1c2ccc(-c3ccc(F)cc3OCc3ccccc3)cc2S(=O)(=O)c2cccc(C(=O)N3CCCC3)c21	8% (inactive)	
COc1ccc(NC(=O)c2cccc3c2C(=O)c2ccc(-c4ccc(F)cc4OCc4ccccc4)cc2S3(=O)=O)cc1	-0.7% (inactive)	
CC(C)c1cccc(-c2ccc3c(c2)S(=O)(=O)c2cccc(C(=O)NCc4ccccc4)c2C3=O)c1	-6.42% (inactive)	
CC(C)c1cccc(-c2ccc3c(c2)S(=O)(=O)c2cccc(C(=O)NC4CCCC4)c2C3=O)c1	-4.92% (inactive)	
O=C(OCCN1CCCCC1)c1ccccc1Cl	7.44% (inactive)	
CN(CC(=O)Nc1cccc(F)c1)CC(=O)N1CCCCC1	6.98% (inactive)	
COc1ccc(CN2CC(C(=O)NCCC(C)C)CC2=O)cc1 (centres undefined)	6.67% (inactive)	

SMILES	inhibition	inhibition [1]
CC(C)(C)C(=O)NCCCc1ccccc1	-0.68% (inactive)	
COc1cc(/C=C2\C(=O)NN(c3ccc(C)cc3)C2=O)cc([N+](=O)[O-])c1O	17.9% (inactive)	
COc1cc(/C=C2/C(=O)NN(c3cccc(F)c3)C2=O)ccc1OC(=O)c1ccco1	23% (inactive)	
COc1cc(/C=C2\C(=O)NN(c3ccccc3)C2=O)cc([N+](=O)[O-])c1O	26.6% (inactive)	
COc1cc(/C=C2\C(=N)N3N=C(S(C)(=O)=O)SC3=NC2=O)ccc1OC(=O)c1ccco1	-59.7% (inactive)	
CCOc1cc(/C=C2/C(=O)N(c3ccccc3)N=C2C)ccc1OC(=O)c1ccco1	19.1% (inactive)	
COc1cc(/C=C2/C(=O)NN(c3ccc(Cl)cc3)C2=O)ccc1OC(=O)c1ccco1	15.2% (inactive)	
CCOc1cc(/C=C2/NC(=O)NC2=O)cc([N+](=O)[O-])c1O	22.9% (inactive)	
CCOc1cc(/C=C2\NC(=O)NC2=O)cc([N+](=O)[O-])c1O	71.9% (inactive)	
Cc1cc(C)c(NC(=O)c2ccc3c(c2)NC(=O)C(C)S3)c(C)c1 (centres undefined)	-0.76% (inactive)	
O=S(=O)(NCCc1ccc(F)cc1)c1ccc(F)cc1Br	-1.99% (inactive)	-0.92%
CCCCCC(=O)NNC1=NCC(Cc2cccc(Cl)c2)S1 (centres undefined)	-9.62% (inactive)	
CCN(Cc1cnn(C)c1)Cc1nc(Cc2ccccc2Cl)no1	-2.18% (inactive)	
CCCCN1C(=O)/C(=C2\SC(N3CCCCC3)=NC2=O)c2ccccc21	1.1% (inactive)	
O=C(NCc1ccccc1)c1cccc(S(=O)(=O)N2CCCCC2)c1	-8.7% (inactive)	
COc1ccc(OC)c(/C=N/NC(=O)c2ccncc2)c1	-7.07% (inactive)	
CCc1ccccc1N(CC(=O)OC)S(C)(=O)=O	3.12% (inactive)	
Cc1cc(O)ccc1C1(c2ccc(O)cc2C)OC(=O)c2ccccc21	-9.01% (inactive)	
O=C1OC(c2ccccc2)(c2ccccc2)c2ccccc21	-6.99% (inactive)	
O=C1OC2(c3ccccc31)c1ccccc1-c1ccccc12	8.53% (inactive)	
O=C1OC(c2ccccc2)(c2ccc(O)cc2)c2ccccc21 (centres undefined)	0.78% (inactive)	
CC1CCCN(C(=O)c2nn(C)c3c2CS(=O)(=O)c2ccccc2-3)C1 (centres undefined)	-6.35% (inactive)	

SMILES	inhibition	inhibition [1]
COc1ccc(/C=C/C(=O)NC(C)(C)C)cc1S(=O)(=O)N1CCOCC1	3.24% (inactive)	
O=C(Nc1ccc2oc(=O)ccc2c1)c1cc([N+](=O)[O-])ccc1N1CCOCC1	-4.64% (inactive)	
Cc1ccc(OC(C)C(=O)N2CC(=O)Nc3ccccc32)cc1 (centres undefined)	1.78% (inactive)	
C[C@@H]1CN([C@@H](C)CO)C(=O)Cc2cc(NC(=O)Nc3ccc(F)cc3)ccc2O[C@@H]1CN(C)Cc1ccc(Cl)c(Cl)c1	-10.3% (inactive)	
Cc1nc(SCC(=O)NC(C)(C)C)c2c(-c3cccs3)csc2n1	-9.82% (inactive)	
COc1ccc(N2CCN(C(c3nnnn3C3CCCC3)C(C)C)CC2)cc1 (centres undefined)	-0.74% (inactive)	
Cc1ccc(C)n1Cc1ccccc1Cl	-24.6% (inactive)	
C=CCNC(=O)COc1c(C)ccc(C)c1C	-2.27% (inactive)	
CCOC(=O)N1CCC(N2C(=O)c3ccc(C(=O)NCCC(C)C)cc3C2=O)CC1	-0.65% (inactive)	
O=C(Nc1ccc(C(=O)c2ccc(C(=O)O)c(C(=O)O)c2)cc1)c1ccccc1	6.21% (inactive)	
O=C(O)c1ccc(NC(=O)C(c2ccccc2)c2ccccc2)cc1	-5.43% (inactive)	
NC1=NN(c2c(Cl)cc(Cl)cc2Cl)C(=O)C1	-5.65% (inactive)	
CC(C)(C)C(=O)NC1=NN(c2c(Cl)cc(Cl)cc2Cl)C(=O)C1	6.11% (inactive)	
CC(C)/C=C/C(=O)N1CCC(N2CCC(C(=O)NCC3CCCO3)CC2)CC1 (centres undefined)	6.04% (inactive)	
O=C(NCc1ccccn1)c1cccc(S(=O)(=O)N2CCc3ccccc32)c1	5.83% (inactive)	
Cc1c(NC(=O)c2ccc3c(c2)C(=O)N(Cc2ccco2)C3=O)cccc1C(=O)O	6.25% (inactive)	
O=C(Nc1ccc(O)cc1C(=O)O)c1ccc2c(c1)C(=O)N(Cc1ccco1)C2=O	-4.89% (inactive)	
O=C1CSC(=S)N1/N=C/c1ccc2c(c1)OCCO2	-7.17% (inactive)	
Cc1ccc(OCC(=O)NCCNC(=O)c2cnccn2)cc1C	-4.45% (inactive)	
Oc1c(C(Nc2ccccn2)c2cccnc2)cc(Cl)c2cccnc12 (centres undefined)	-1.46% (inactive)	
COc1ccccc1C(NC(C)=O)c1cc(Cl)c2cccnc2c1O (centres undefined)	-1.32% (inactive)	
